Results on three compounds are retold here after PubChem BioAssay AID1347156 (National Center for Advancing Translational Sciences (NCATS), 2019).

Results filed as inconclusive are left out. Active and inactive are the calls of the source. The call rests on the fitted dose curve; in most records, active means well fitted cell-killing curve with a large enough effect; inconclusive means small, poorly fitted or top-dose-only effect; inactive means flat fitted curve, though single readings scatter.
On the % scale 0 is the no-effect control and ±100 the full control effect; potency means the concentration at half of the fitted maximal effect.

This test in a line: DAPI mCherry counterscreen qHTS for Zika virus inhibitors. Further: nearly all actives have a fitted effect of over 55% in size. The conditions noted are these: Vero cells, DAPI nuclear count cytotoxicity, imaging 48-72 h, infected with Zika reporter virus, MOI 1; series mostly up to 32.6 µM; activity change, negative = cell loss: at the top concentration. In short, it runs like this:
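Vero cells (5,000/well), plated overnight, given compounds then recombinant ZIKV-mCherry at MOI 1 for 48-72 hrs at 37 degrees C; PFA-fixed, Hoechst-stained and imaged; nuclei counted and mCherry-positive cells scored as percent infection.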
With `O=C(O)c1cc(N(Cc2ccc(C3CCCCC3)cc2)C(=O)c2ccc(Oc3ccccc3)cc2)ccc1O`, the Potency is 35.5 µM (active).

For `O=C(Nc1c(C(=O)O)oc2ccccc12)c1ccc(C(F)(F)F)cc1`, the “activity change, negative = cell loss” value was -19.9% (inactive).

On to `CCCCc1nn2c(=O)cc(COC(=O)c3ccc(NC(=O)CCc4ccccc4)cc3)nc2s1`, for which the “activity change, negative = cell loss” value was -3.78% (inactive).
